{
  "source": "paper PMC12136788",
  "binders": {"B1": {"name": "chr3:31657911:31664018:-|three_prime_utr|ENSG00000144645|control|control|control (ssRNA)", "RNA": "GGGAGUUCUACAGUCCGACGAUCGGGUUUUUCUUGCUGAGCCCCCAAGACUGGAUAAAUACCAGGCAGGGGAAGGGAUGGACUAGGGCAGCUCGGUUCUGACUCCAGCUUUGGACAAGGCUUCAGGACAGGUUUUCUGCCACACAACAGAGGAUUGAGCAUCA"}, "B2": {"name": "chr2:190659421:190659522:+|CDS|ENSG00000138386|unk|FALSE|unique (ssRNA)", "RNA": "GGGAGUUCUACAGUCCGACGAUCAGAGACUGGGUCACAAACCCUGGGCUUUUCAAUCAGCCACUGACUUCCCUUCCUGUCAGUAGCAUACCCAUCUAUAAAUUACCAGAGGGAUCACCAACAUGGCUGGGAAUAUCCUGCAGUCAACAGAGGAUUGAGCAUCA"}, "B3": {"name": "chr10:16593140:16593241:-|3pUTR|ENSG00000148484|unk|total|mutant (ssRNA)", "RNA": "GGGAGUUCUACAGUCCGACGAUCUUAUUUUUCUUUUCACUCUCUUUCUAAUGCUUCCCACCUUACCUUUCCGAUUCUUUUGCCCGGUGGGAGAUUGUUAUAAGGUCUUUAAACCAUUUCCAUUUGUUUCUUUAACAUUACCAACAACAGAGGAUUGAGCAUCA"}, "B4": {"name": "chr5:72207278:72207408:+|3pUTR|ENSG00000131711|msi1_unk|FALSE|overlapping (ssRNA)", "RNA": "GGGAGUUCUACAGUCCGACGAUCAGAGAACAAUGACCUCAUUUUAUUUUCUAUGUUAGUUAUUUAUUUCAAAAUUAACAUUUUAGUUGAUUUUUGUCUGAUAAGUCUAUGUUUUGCACUGCUAACUAUGAUGAGGGUUUAAAACAACAGAGGAUUGAGCAUCA"}, "B5": {"name": "chr7:137014887:137014989:+|CDS|ENSG00000181072|unk|FALSE|unique (ssRNA)", "RNA": "GGGAGUUCUACAGUCCGACGAUCGCUACUUGGCUACUGAUUAGAGAACGCAAAAUGAAUAACUCAACAAACUCCUCUAACAAUAGCCUGGCUCUUACAAGUCCUUAUAAGACAUUUGAAGUGGUGUUUAUUGUCCUGGUGGCUCAACAGAGGAUUGAGCAUCA"}, "B6": {"name": "chr1:204554719:204554820:+|3pUTR|ENSG00000198625|unk|FALSE|unique (ssRNA)", "RNA": "GGGAGUUCUACAGUCCGACGAUCAAGUACUUUCUUUUGACAGAAAUUUUCAUUCUGCUUGCCAUUGCUAUAUUCUCCCUUUAUAGGAGCCAUUGGAUUUCUUUCCUUUUGUGGGAAAUGUCCCAUUAGCAUUUUCAGAUCUUUCAACAGAGGAUUGAGCAUCA"}},
  "note": "The full ranking holds about 5,800 sequences; the median of “enrichment r” is about 0.54, and the highest 2% start at about 16. This is one part of a sample in which the highest values are shown more often than they occur.",
  "data": [
    {"biological_target": "MSI1 full-length (mouse, UniProt Q61474 1-362)", "sequence (Q61474 whole entry)": "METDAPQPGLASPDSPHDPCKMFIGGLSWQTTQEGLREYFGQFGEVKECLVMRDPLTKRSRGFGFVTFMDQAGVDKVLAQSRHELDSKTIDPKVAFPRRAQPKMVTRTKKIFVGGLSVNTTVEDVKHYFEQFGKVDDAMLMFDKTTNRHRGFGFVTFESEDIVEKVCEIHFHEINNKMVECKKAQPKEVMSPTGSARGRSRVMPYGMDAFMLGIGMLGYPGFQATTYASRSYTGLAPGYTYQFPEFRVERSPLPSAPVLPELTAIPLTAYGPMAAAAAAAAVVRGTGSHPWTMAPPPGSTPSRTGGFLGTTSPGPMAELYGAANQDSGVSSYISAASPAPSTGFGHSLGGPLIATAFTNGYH", "assay": "nsRBNS (natural sequence RNA bind-n-seq); RBNS binding buffer (assumed for nsRBNS): 25 mM Tris pH 7.5, 150 mM KCl, 3 mM MgCl2, 0.01% Triton X-100, 500 ug/ml BSA, 20 U/ml SUPERase-In, 4 C; UNK is unkempt and MSI1 is Musashi-1; names of the RNAs are library labels; protein concentration not given here; high values mean tight binding", "units": {"binding signal": "enrichment R"}, "values": [
      {"binder": "B1", "binding signal": 0.515},
      {"binder": "B2", "binding signal": 0.584},
      {"binder": "B3", "binding signal": 1.23},
      {"binder": "B4", "binding signal": 1.11},
      {"binder": "B5", "binding signal": 0.188},
      {"binder": "B6", "binding signal": 0.583}
    ]}
  ]
}
